# FMDV antiviral – High Throughput Screening for Foot and Mouth Disease Virus Antivirals; FMDV antiviral cell-based qHTS; hit rate 1.2% among 410,000; Potency, µM (highest dose often 57.9 µM), for inactives: at the highest dose activity change, negative = inhibition, actives largely listed as inhibitors; calls by dose curve; tested in HEK293T cells; further: read-out not given here; potency means the concentration at half of the fitted maximal effect; on the % scale 0 is the no-effect control and ±100 the full control effect; nearly all actives have a fitted effect of over 45% in size
# SARS PLpro yeast – qHTS of Yeast-based Assay for SARS-CoV PLP; S. cerevisiae expressing SARS-CoV PLpro, growth rescue; Potency, µM (titrated, usually from 32.9 µM), inactives show at the highest dose activity, positive = growth rescue, hits mostly activators; hit rate 0.19% among 330,000; AID 485353, 2010; calls by dose curve; further: potency means the concentration at half of the fitted maximal effect; 0% is about no effect; nearly all actives have a fitted effect of over 55% in size
# HCMV inh – qHTS Assay for inhibitors of the human cytomegalovirus (HCMV); HFF cells, HCMV-luciferase reporter, 72 h; stronger effect = lower value; activity change, negative = inhibition, % at 57.5 µM; hit rate 4.5% among 410,000; AID 1259415, 2018; in the data active means activity change below about -60%; inconclusive means no clear call, values can overlap the other calls; inactive means above about -39%; further: on the % scale 0 is the no-effect control and ±100 the full control effect
#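 Cell-based, HFFs, 1000 cells/well, 16 h 37C; cpds in DMSO + HCMV-luc, MOI 1 PFU/cell; 72 h 37C; OneGlo luminescence after 5 min RT; norm. to buffer vs Salinomycin 10uM.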
# MARV entry inh – qHTS for inhibitors of binding or entry into cells for Marburg Virus. Potency, µM (top dose mostly 37.8 µM), inactives show at the highest dose activity change, negative = inhibition, most hits filed as inhibitors. Marburg virus pseudotyped entry inhibition, cell reporter. hit rate 1.8% among 300,000; calls by dose curve; tested in HEK293 cells; further: potency means the concentration at half of the fitted maximal effect; on the % scale 0 is the no-effect control and ±100 the full control effect
# LASV entry inh – qHTS for Inhibitors of binding or entry into cells for Lassa Virus. Lassa virus pseudotype entry inhibition, cell reporter. Potency, µM (series often up to 37.9 µM), for the others: at the top dose activity change, negative = inhibition, actives largely listed as inhibitors. hit rate 1.2% among 300,000. AID 540256, 2011; calls by dose curve; tested in HEK293 cells; further: potency means the concentration at half of the fitted maximal effect; on the % scale 0 is the no-effect control and ±100 the full control effect; nearly all actives have a fitted effect of over 50% in size
# HCV inhibitor – qHTS Assay for Inhibitors of Hepatitis C Virus (HCV); hit rate 3.4% among 340,000; Huh7.5.1 HCVcc-Cre infection, luciferase reporter, 44 h; Potency, µM (highest dose often 41.8 µM), inactives show at the highest dose activity change, negative = inhibition, actives largely listed as inhibitors; AID 651820, 2012; active means well fitted inhibition curve with a large enough effect; inconclusive means small, poorly fitted or top-dose-only effect, or another doubt; inactive means no such curve, though single readings can be large or run the other way; further: potency means the concentration at half of the fitted maximal effect; on the % scale 0 is the no-effect control and ±100 the full control effect
#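 Cells seeded at 1,000/well and cultured 4 h, then compounds added followed by HCVcc-Cre virus (~0.5 moi). After 44 h further culture, luciferase substrate was added, plates held 15 min at room temperature, and luminescence read for 15 sec.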
# An asterisk follows results filed as active; ? = inconclusive; . = no result shown; ! = not confirmed by another sample; [ ] = another dose, or the depositor's remark. Rows were chosen to be rich in hits. Some 8% of all compounds tested hit in one or more screens of this group.
SMILES,FMDV antiviral,SARS PLpro yeast,HCMV inh,MARV entry inh,LASV entry inh,HCV inhibitor
OCc1cn(-c2ccccc2)nc1-c1ccc2c(c1)OCCO2,-19.4%,-18.5%,80.8,?,?,11.2µM*
Cc1ccccc1-n1c(SCC(=O)N/N=C/C=C/c2ccccc2[N+](=O)[O-])nc2ccccc2c1=O,20.3%,16.0%,?,7.08µM*,?,?
CC1(C(=O)Nc2cccc(C#N)c2)CCN1C(=O)Cc1ccc(-c2ccccc2)cc1 (stereo not given),25.1µM*,.,-61.3*,.,.,.
COc1ccc(-c2cccc(-c3cc(=O)oc4cc(OC)cc(OC)c34)c2)cc1,-26.4%,10.7%,-73.2*,.,.,?
Cc1ccc(C(=O)Nc2nnc(S(=O)(=O)N3CCCc4ccccc43)s2)cc1,30.7%,.,51.1,.,3.7%[46.1 µM],.
Cc1ccc2nc(-c3ccc(O)c(O)c3)cn2c1,12.6µM*,-3.4%,14.7,?,?,-11.6%
CC(C)CC(=O)NCC1(N(C)C)CCCCC1,-28.6%,.,13.4,-25.6%[46.1 µM],5.2%[46.1 µM],.
c1ccc(N2CCN(c3ncnc4sc5c(c34)CCC5)CC2)cc1,-23.2%,-2.1%,-75.9*,?,-13.6%,10µM*
CN1CCC(N(C)S(=O)(=O)c2ccc(NC(=O)COc3cccc(Cl)c3)cc2)CC1,-24.1%,-3.3%,-27.2,?,-0.4%,?
CCN(C(=O)Cn1nc(Cc2ccncc2)c2ccccc2c1=O)c1cccc(Cl)c1,0.0%,.,-34.8,-29.2%[46.1 µM],-10.8%[46.1 µM],.
COc1cccc(Nc2nccc3[nH]c(-c4cccc(C(C)C)c4)nc23)c1,.,.,-13.9,.,.,.
C=CC[C@@H](CC(=O)N(CCO)Cc1ccccc1)C(=O)NC[C@@H](OC(=O)[C@@H](CC=C)CC(=O)OC(C)(C)C)c1ccccc1,?,-3.9%,-9.4,.,.,10µM*
COc1ccc(C(=O)NCc2ccccc2)cc1S(=O)(=O)N1CCCc2ccccc21,46.8%,10.3%,-27.2,-24.1%,?,11.2µM*
Cc1ccc(Nc2sc(C(=O)c3ccccc3)c(N)c2S(=O)(=O)c2ccccc2)c(C)c1,-23.4%,.,-1.0,?,?,.
CCN1CCN(CCCNC(=O)c2cc3c(s2)-c2ccccc2OC3)CC1,8.6%,-5.6%,-108.1*!,?,.,7.08µM*
C/C(=N\NC(=O)CCc1ccccc1)C1C(=O)c2ccccc2C1=O,38.1%,-1.4%,-87.2*,?,?,0.8%
C=CCCCN1C=C(C(=O)OCC)C(c2ccccc2)NC1=O (stereo not given),.,.,.,-10.8%[14.2 µM],.,.
COc1cc(/C=N/Nc2ccc(S(N)(=O)=O)cc2)cc(OC)c1OC,28.2µM*,0.3%,4.1,?,?,10µM*
CCCNC(=O)c1nnc2n1CCN(C(=O)c1ccc(F)c(F)c1)C2,.,.,-3.5,.,.,.
CCOC(=O)C1CCN(C(=O)c2ccc(OCC(=O)Nc3cccc(C(F)(F)F)c3)c(OC)c2)CC1,?,-8.0%,-70.5*,?,?,2.82µM*
CC(=O)OC[C@H]1O[C@H](CCON=C(C)CCN2CCCCc3nc(C)c(C)cc32)C=C[C@H]1OC(C)=O,.,.,.,16.2%[14.2 µM],.,.
CN1C(=O)C(O)(CC(=O)/C=C/c2ccco2)c2cc(Br)ccc21 (stereo not given),-4.4%,-0.1%,44.2,?,?,11.2µM*
O=C(COc1ccccc1F)Nc1ccc2nc(SCC(=O)N3CCOCC3)sc2c1,?,.,-68.5*,?,-21.4%[46.1 µM],.
Cc1ccc(-c2nc(CN(C)Cc3cccc4cnccc34)c(C)o2)s1,?,-1.7%,-66.6*,.,.,?
Cc1ccc(Cl)cc1N1CCN(C(=O)CCn2c(=O)c3cccn3c3cccnc32)CC1,?,.,-3.2,.,0.0%[46.1 µM],.
SMILES,FMDV antiviral,SARS PLpro yeast,HCMV inh,MARV entry inh,LASV entry inh,HCV inhibitor
O=C(NC1CC2CCC(C1)N2Cc1ccccc1)c1cccc(F)c1 (stereo not given),-2.6%,-5.1%,0.8,.,.,11.3%
CC(C)n1cc(/C=N/Nc2ccc(C(=O)O)cc2)c2ccccc21,3.55µM*,-2.9%,-39.4,4.8%[46.1 µM],-22.8%[46.1 µM],-2.7%
CCN1CCCC1CNC(=O)c1cnn(-c2nccc(-c3cc(OC)ccc3OC)n2)c1C (stereo not given),-3.1%,.,.,.,.,.
CC(=O)[O][Hg][c]1ccccc1,4.47µM*,.,.,.,.,.
CCc1ccc(CNC(=O)c2cnc3sc(N4CCCCC4)nn3c2=O)cc1,-9.1%,.,14.1,.,?,.
CC(=NNC(=S)N1CCC1)c1ccccn1,10.7%,.,-101.1*,?,?,1.26µM*
COc1ccc(-c2nc3ccccn3c2Cl)cc1,?,-4.6%,-33.6,?,3.55µM*,?
COc1cccc(OC)c1OCCCCN1CCC(Cc2ccccc2)CC1,-28.0%,-0.6%,-2.7,?,?,11.2µM*
COc1cccc(Cn2c(C)c(CNCc3ccccc3Cl)c(C(=O)O)c2C)c1,20.3%,.,9.7,-7.7%[46.1 µM],0.0%[46.1 µM],.
Cc1ccc(C#N)c(SCc2ccccc2F)n1,7.8%,-0.6%,?,0.1%[46.1 µM],18.2%,3.8%
CCCCn1c(SCC(=O)/C(C#N)=C(\C)N)nc2ccccc2c1=O,-21.3%,17.2%,-72.7*,16.6%,?,?
CC(=O)NC(c1ccc(Cl)cc1)c1ccc2cccnc2c1O (stereo not given),-8.0%,.,-98.6*,.,.,4.47µM*
C#CCN(C[C@H]1[C@H](OC(=O)Nc2cccs2)[C@H](OC(=O)Nc2cccs2)CN(C(=O)OC(C)C)N1C(=O)OC(C)C)S(=O)(=O)c1ccc(C)cc1,.,.,-79.0*,.,.,.
COc1ccc(-c2noc(CNC(=O)c3ccco3)n2)cc1,5.5%,.,8.7,-1.3%[46.1 µM],21.1%[46.1 µM],.
c1cc(-c2cnc3cccnn23)c2cccnc2c1,-16.1%,.,-68.8*,.,.,.
COc1ccc(C(C#N)(CCC#N)CCC#N)cc1OC,-0.9%,1.4%,63.9,-3.9%,1.4%,5.9%
CCc1nc(SC)ncc1C(=O)N1CCN(c2cc(C)ccc2C)CC1,-19.7%,.,5.4,.,-21.1%[46.1 µM],.
COc1ccc(C(=O)NC(=C(Cl)Cl)S(=O)(=O)c2ccc(C)cc2)cc1,-3.9%,-2.7%,35.3,.,.,-10.5%
Cc1nn(-c2ccccc2)c2c1N(CC(=O)N1CCN(c3ccc(F)cc3)CC1)C(=O)CS2,-3.1%,.,8.2,.,-10.6%[46.1 µM],.
COc1ccccc1CNC(=O)c1c2c(nc3ccccc13)C(=O)N(C1CCCCC1)C2,-20.3%,.,29.5,.,11.1%[46.1 µM],.
Cc1ccc(C23CC4CC(CC(C(=O)N5CCN(C)CC5)(C4)C2)C3)cc1,?,-5.5%,0.0,-1.4%,.,2.51µM*

# High-throughput results (PubChem BioAssay)
